Laboratory results taken from PubChem BioAssay AID1159580 (chemical genetic matrix, 2015).
Where “and” joins values, the source holds several entries; their conditions need not be identical. Equal values may be shown once. The campaign covered roughly 5,500 compounds. About 2,000 (36%) were called active. Another 18% or so got no clear call; they are omitted. Rule as the data show it: active = normalized growth mostly below about 0.91 (no sharp cut-off); inconclusive = no clear call, values can overlap the other calls; inactive = mostly above about 0.92. Some of the results follow.

Experiment: chemical genetic growth profiling, strain panel (AID 1159580);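 also: tested at 20 µM; growth read once vehicle control cultures reached saturation at 30 °C; 1 = growth at the plate median or of vehicle wells; lower values mean less growth of the strain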
Conditions: S. cerevisiae deletion strains, growth OD

Measured: normalized growth

CC(=O)Oc1ccc2c(c1)CCC1C2CC[C@]2(C)C(=O)CCC12 (some centres undefined)
inactive: locus YAL013W, strain DEP1, active compounds read low 0.985 | locus YAL021C, strain ccr4, active compounds read low 0.995 | locus YAL026C, strain drs2, active compounds read low 0.992 | locus YAL030W, strain snc1, active compounds read low 0.972 | locus YBL061C, strain skt5, active compounds read low 0.987 | locus YBR009C, strain hhf1, active compounds read low 0.986 | locus YBR021W, strain FUR4, active compounds read low 0.961 | locus YBR023C, strain chs3, active compounds read low 0.985 | locus YBR171W, strain sec66, active compounds read low 0.963 | locus YBR229C, strain ROT2, active compounds read low 1 | locus YBR231C, strain swc5, active compounds read low 0.984 | locus YBR279W, strain paf1, active compounds read low 0.98 | locus YCL011C, strain gbp2, active compounds read low 0.994 | locus YCL016C, strain dcc1, active compounds read low 0.997 | locus YCL029C, strain bik1, active compounds read low 1.03 | locus YCL061C, strain MRC1, active compounds read low 0.985 | locus YCL069W, strain vba3, active compounds read low 0.986 | locus YCR088W, strain abp1, active compounds read low 0.979 | locus YDL005C, strain med2, active compounds read low 0.959 | locus YDL035C, strain GPR1, active compounds read low 0.957 | locus YDL040C, strain nat1, active compounds read low 0.989 | locus YDL074C, strain BRE1, active compounds read low 0.911 | locus YDL101C, strain DUN1, active compounds read low 1 | locus YDL134C, strain PPH21, active compounds read low 0.977 | locus YDL185W, strain tfp1, active compounds read low 1 | locus YDL192W, strain arf1, active compounds read low 1.01 | locus YDR001C, strain nth1, active compounds read low 0.985 | locus YDR069C, strain doa4, active compounds read low 0.969 | locus YDR101C, strain arx1, active compounds read low 1.02 | locus YDR150W, strain NUM1, active compounds read low 0.994 | locus YDR159W, strain sac3, active compounds read low 0.979 | locus YDR162C, strain NBP2, active compounds read low 0.998 | locus YDR195W, strain ref2 0.942 | locus YDR297W, strain sur2, active compounds read low 0.99 | locus YDR318W, strain mcm21, active compounds read low 1.01 | locus YDR334W, strain swr1, active compounds read low 0.984 | locus YDR335W, strain msn5, active compounds read low 0.992 | locus YDR388W, active compounds read low 1.02 | locus YDR392W, strain spt3, active compounds read low 1.03 | locus YDR502C, strain sam2, active compounds read low 1.01 | locus YEL003W, strain gim4, active compounds read low 0.988 | locus YEL037C, strain rad23, active compounds read low 0.989 | locus YEL061C, strain CIN8 (second series), active compounds read low 0.977 | locus YEL061C, strain CIN8, active compounds read low 0.998 | locus YER015W, strain faa2, active compounds read low 0.964 | locus YER016W, strain bim1, active compounds read low 0.991 | locus YER110C, active compounds read low 1.01 | locus YER111C, strain swi4, active compounds read low 0.96 | locus YER155C, strain BEM2 (second series), active compounds read low 0.923 | locus YER155C, strain BEM2, active compounds read low 1.02 | locus YER167W, strain BCK2, active compounds read low 1.02 | locus YFR010W, strain ubp6, active compounds read low 0.985 | locus YGL078C, strain dbp3, active compounds read low 1.02 | locus YGL086W, strain mad1, active compounds read low 1 | locus YGL167C, strain pmr1, active compounds read low 0.98 | locus YGL173C, strain kem1, active compounds read low 0.981 | locus YGL227W, strain vid30, active compounds read low 0.987 | locus YGL240W, strain doc1, active compounds read low 0.95 | locus YGL248W, strain PDE1, active compounds read low 0.949 | locus YGL253W, strain hxk2, active compounds read low 0.995 | locus YGR135W, strain pre9, active compounds read low 1.01 | locus YGR229C, strain SMI1, active compounds read low 1.03 | locus YGR252W, strain gcn5, active compounds read low 0.887 | locus YHR013C, strain ard1, active compounds read low 1 | locus YHR027C, strain rpn1, active compounds read low 0.969 | locus YHR030C, strain SLT2, active compounds read low 1.01 and 0.944 | locus YHR079C, strain IRE1 (second series), active compounds read low 1.02 | locus YHR079C, strain IRE1, active compounds read low 0.933 | locus YHR094C, strain hxt1, active compounds read low 1.02 | locus YHR129C, strain ARP1, active compounds read low 1.01 | locus YHR142W, strain chs7, active compounds read low 0.978 | locus YHR200W, strain rpn10, active compounds read low 1.02 | locus YIL066C, strain RNR3, active compounds read low 0.944 | locus YIL073C, strain SPO22, active compounds read low 0.921 | locus YIL125W, strain kgd1, active compounds read low 1.01 | locus YIR030C, strain dcg1, active compounds read low 1.02 | locus YJL092W, strain hpr5, active compounds read low 0.981 | locus YJL095W, strain BCK1 (second series), active compounds read low 0.985 | locus YJL095W, strain BCK1, active compounds read low 0.92 and 0.928 | locus YJL115W, strain asf1, active compounds read low 0.978 | locus YJL129C, strain trk1, active compounds read low 0.984 | locus YJL134W, strain LCB3, active compounds read low 1.01 | locus YJL154C, strain vps35, active compounds read low 0.979 | locus YJL164C, strain tpk1, active compounds read low 0.996 | locus YJL166W, strain qcr8, active compounds read low 0.96 | locus YJL168C, strain set2, active compounds read low 1.01 | locus YJL187C, strain SWE1 (second series), active compounds read low 0.969 | locus YJL187C, strain SWE1, active compounds read low 0.981
active: locus YDR137W, strain rgp1, active compounds read low 0.808
